# PubChem BioAssay (Tox21)
# A number with no mark means an inactive call. Results filed as inconclusive are left out. A call without a number means that no potency is given here. Activity calls are given as the source filed them. Unless noted, calls come from the whole dose curve; as a rule, active = well fitted curve in the direction sought with a large enough effect in the repeat runs; inconclusive = weak or mixed curves; inactive = no such curve, though single readings can be large; an effect the other way counts as inactive or inconclusive.
# Key:
# [1] = Caspase-3/7 induction in HepG2 cells by small molecules, qHTS assay (AID 1346978); note: nearly all actives have a fitted effect of over 15% in size; note: potency is the fitted concentration of half-maximal effect
# Procedure, shortened: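 Wild-type HepG2 cells (2,000/well) were settled 5 h at 37 C, 5% CO2, then exposed to compounds in DMSO for 17 h. Caspase-3/7 activity was read by luminescence 30 min after adding Caspase-Glo 3/7 reagent at room temperature.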
# [2] = Caspase-3/7 induction in CHO-K1 cells by small molecules, qHTS assay (AID 1346980); note: nearly all actives have a fitted effect of over 15% in size
# Procedure, shortened: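 Wild-type cells were seeded at 1,500 per well and settled 5 hr at 37 C, 5% CO2, then exposed to DMSO-dissolved compounds for 17 hr. Caspase-Glo 3/7 reagent was added, and luminescence was read after 30min at room temperature.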
# [3] = Caspase-3/7 induction in HepG2 cells by small molecules, qHTS cell viability counter screen (AID 1346981); note: nearly all actives have a fitted effect of over 30% in size; note: potency is the fitted concentration of half-maximal effect
# Procedure, shortened: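 Multiplexed with the caspase-3/7 assay: HepG2 cells, 16 hr compound treatment, CellTiter-Fluor viability detection by fluorescence.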
# [4] = target: Nuclear receptor subfamily 1 group I member 2 (Homo sapiens) (UniProt O75469); test: Human pregnane X receptor (PXR) small molecule agonists, qHTS assay (AID 1346982); note: nearly all actives have a fitted effect of over 35% in size; note: potency is the fitted concentration of half-maximal effect
# Procedure, shortened: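 We seeded PXR-Luc HepG2 cells in assay medium containing 5% charcoal-stripped FBS, added compounds 5 hr later, incubated 24 hr, and read luminescence with ONE-Glo reagent.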
# [5] = target: Nuclear receptor subfamily 1 group I member 2 (Rattus norvegicus) (UniProt Q9R1A7); test: Rat pregnane X receptor (rPXR) activation by small molecules, qHTS assay (AID 1346983); conditions: rPXR luciferase reporter cells, One-Glo luminescence, 24 h; max activation: hits give high values; note: nearly all actives have a fitted effect of over 20% in size
# Procedure, shortened: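 Cell-based rPXR luciferase reporter assay, 2,000 cells per well, rested 5hr at 37 C before compound addition in DMSO, then 24 hr at 37 C. One-Glo reagent was added and luminescence read after 30 min at room temperature.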
# [6] = target: Nuclear receptor subfamily 1 group I member 2 (Homo sapiens) (UniProt O75469); test: CYP3A4 induction through human pregnane X receptor (PXR) by small molecules, qHTS assay (AID 1346984); note: nearly all actives have a fitted effect of over 40% in size
# Procedure, shortened: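 qHTS, concentration-response format: HepG2 DPX-2 line, PXR/CYP3A4-luc. Exposure 24 h, 37C. Substrate Luciferin-IPA 3uM final, 3 h. Detection One-Glo, 30 min RT.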
# [7] = target: Acetylcholinesterase (Homo sapiens) (UniProt P22303); test: Acetylcholinesterase (AChE) small molecule antagonists: colormetric cell-based qHTS assay (AID 1347395; calls by dose curve; note: nearly all actives have a fitted effect of over 30% in size; note: potency is the fitted concentration of half-maximal effect)
# Procedure, shortened: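 Neuroblastoma line SH-SY5Y supplied the enzyme; cells were preincubated with compound for 30 min at 37 C and 5% CO2. Acetylthiocholine with DTNB was then added for 90 min at 37 C, and thiocholine was measured by colour.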
# [8] = target: Acetylcholinesterase (Homo sapiens) (UniProt P22303); test: Acetylcholinesterase (AChE) small molecule antagonists: enzyme-based qHTS assay (AID 1347397; calls by dose curve; note: nearly all actives have a fitted effect of over 55% in size; note: potency is the fitted concentration of half-maximal effect); conditions: Potency: AChE enzyme activity inhibition
# Procedure, shortened: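 Recombinant human AChE, dispensed at 50 mU/mL, was preincubated with Tox21 10K compounds or DMSO vehicle for 30 min at room temperature. DTNB plus acetylthiocholine was then added, and thiocholine was measured colorimetrically after a further 10 min.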
# [9] = Caspase-3/7 induction in CHO-K1 cells by small molecules, qHTS cell viability counter screen (AID 1346979); note: potency is the fitted concentration of half-maximal effect; nearly all actives have a fitted effect of over 35% in size
# Procedure, shortened: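 To flag cytotoxic compounds, treated CHO-K1 wild-type cells were given CellTiter-Fluor at 16hr and read fluorescently after 1hr at 37C; the caspase-3/7 luminescence was measured in these same wells.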
# [10] = target: Nuclear receptor subfamily 1 group I member 2 (Homo sapiens) (UniProt O75469); test: Human pregnane X receptor (PXR) activation by small molecules, qHTS assay (AID 1346985); note: nearly all actives have a fitted effect of over 40% in size
# Procedure, shortened: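 DPX-2 cells (HepG2 co-transfected with a PXR response element and a CYP3A4-promoter luciferase construct) were seeded at 2,000 per well, rested 5 hr at 37C, then exposed to DMSO-dissolved compounds for 24 hr. Activation was read as luciferase luminescence.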
# Nuclear receptor subfamily 1 group I member 2 (Homo sapiens), sequence (O75469 whole entry, looked up): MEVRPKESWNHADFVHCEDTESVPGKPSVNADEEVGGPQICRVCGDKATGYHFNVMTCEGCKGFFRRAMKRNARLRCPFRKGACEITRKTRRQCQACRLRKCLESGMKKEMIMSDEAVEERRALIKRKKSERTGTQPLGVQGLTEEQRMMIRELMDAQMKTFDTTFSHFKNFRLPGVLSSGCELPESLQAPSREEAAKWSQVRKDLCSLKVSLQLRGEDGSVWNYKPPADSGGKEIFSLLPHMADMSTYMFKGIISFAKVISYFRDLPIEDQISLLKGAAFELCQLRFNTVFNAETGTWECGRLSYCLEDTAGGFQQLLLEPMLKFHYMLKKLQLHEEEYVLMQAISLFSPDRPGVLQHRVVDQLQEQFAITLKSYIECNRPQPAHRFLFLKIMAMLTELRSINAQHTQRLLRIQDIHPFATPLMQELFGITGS
# Acetylcholinesterase (Homo sapiens), sequence (P22303 whole entry, looked up): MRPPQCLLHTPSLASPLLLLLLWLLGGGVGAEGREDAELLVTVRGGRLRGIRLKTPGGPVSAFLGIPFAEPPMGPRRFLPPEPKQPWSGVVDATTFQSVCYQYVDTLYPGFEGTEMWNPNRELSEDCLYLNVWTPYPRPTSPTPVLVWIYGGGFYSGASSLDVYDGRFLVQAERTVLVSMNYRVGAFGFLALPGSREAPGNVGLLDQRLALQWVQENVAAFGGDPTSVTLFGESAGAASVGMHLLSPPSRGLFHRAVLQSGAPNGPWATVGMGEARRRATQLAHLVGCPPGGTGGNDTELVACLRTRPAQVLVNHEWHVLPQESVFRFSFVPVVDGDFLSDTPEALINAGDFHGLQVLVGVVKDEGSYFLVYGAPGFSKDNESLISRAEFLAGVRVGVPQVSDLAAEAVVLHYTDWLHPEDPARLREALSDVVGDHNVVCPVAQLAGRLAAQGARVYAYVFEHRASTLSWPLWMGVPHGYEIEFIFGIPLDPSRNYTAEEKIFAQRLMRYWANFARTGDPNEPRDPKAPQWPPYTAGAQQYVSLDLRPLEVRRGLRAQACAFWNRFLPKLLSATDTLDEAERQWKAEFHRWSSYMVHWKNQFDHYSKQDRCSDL
# Nuclear receptor subfamily 1 group I member 2 (Rattus norvegicus), sequence (Q9R1A7 whole entry, looked up): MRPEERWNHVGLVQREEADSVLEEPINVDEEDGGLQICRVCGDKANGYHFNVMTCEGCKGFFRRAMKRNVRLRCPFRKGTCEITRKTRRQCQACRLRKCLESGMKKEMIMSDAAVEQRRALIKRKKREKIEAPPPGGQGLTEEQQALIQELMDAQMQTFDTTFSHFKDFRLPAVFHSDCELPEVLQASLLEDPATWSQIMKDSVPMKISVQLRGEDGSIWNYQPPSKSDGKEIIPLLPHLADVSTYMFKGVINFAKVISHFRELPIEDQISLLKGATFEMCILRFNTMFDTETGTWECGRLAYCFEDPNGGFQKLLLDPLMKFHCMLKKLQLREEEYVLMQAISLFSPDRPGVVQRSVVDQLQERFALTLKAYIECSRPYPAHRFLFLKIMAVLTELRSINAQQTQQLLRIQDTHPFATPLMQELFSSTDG
SMILES,Potency [1],Potency [2],Potency [3],Potency [4],max activation [5] [%],Potency [6],Potency [7],Potency [8],Potency [9],Potency [10]
Cc1c(Cl)c(=O)oc2cc(OP(=O)(OCCCl)OCCCl)ccc12,inactive,inactive,inactive,11.9 µM (active),8.02,inactive,3.89 µM (active),0.246 µM (active),,
CCCCCCCCCBr,inactive,inactive,inactive,inactive,,,inactive,inactive,,
Cc1cccc(OP(=O)(Oc2cccc(C)c2)Oc2cccc(C)c2)c1,inactive,inactive,inactive,30.6 µM (active),,,inactive,inactive,,
CNC(C)Cc1ccc2c(c1)OCO2 (configuration not stated),inactive,inactive,inactive,inactive,,,inactive,inactive,,
O=C(CCCN1CCC2(CC1)C(=O)NCN2c1ccccc1)c1ccc(F)cc1,inactive,inactive,7.5 µM (active),4.22 µM (active),,,inactive,inactive,,
CN(CCCC(O)c1cccnc1)N=O (configuration not stated),inactive,inactive,inactive,inactive,,,inactive,inactive,,
CN(C)C1CSSSC1,inactive,inactive,inactive,61.1 µM (active),,,inactive,inactive,,
CCCCCCCCCCCCCC[P+](CCCCCC)(CCCCCC)CCCCCC (tested in a mixture with another compound),19.3 µM (active),,24.3 µM (active),2.17 µM (active),,,inactive,20 µM (active),4.33 µM (active),
Fc1ccc(Oc2ccnc3cc(Cl)cc(Cl)c23)cc1,inactive,inactive,inactive,27.3 µM (active),,,inactive,inactive,,
O=[N+]([O-])c1ccc(Oc2ccc(C(F)(F)F)cc2[N+](=O)[O-])cc1,inactive,inactive,inactive,17.2 µM (active),,,inactive,inactive,,
O=C1c2ccccc2C(=O)C1C(=O)C(c1ccccc1)c1ccc(Cl)cc1 (configuration not stated),inactive,inactive,30.6 µM (active),19.3 µM (active),,,inactive,inactive,,
CCOP(=S)(OCC)OC(Cl)C(Cl)(Cl)Cl (configuration not stated),inactive,inactive,inactive,inactive,,,35.6 µM (active),79.6 µM (active),,
Cc1cc(SCc2sc(-c3ccc(C(F)(F)F)c(F)c3)nc2C)ccc1OCC(=O)O,inactive,inactive,,24.3 µM (active),,,inactive,,,
ClC1=C(Cl)[C@]2(Cl)[C@H]3[C@H]([C@H]4C=C[C@H]3C4)[C@@]1(Cl)C2(Cl)Cl,inactive,inactive,inactive,,,,inactive,inactive,,
O=[N+]([O-])c1c2ccccc2cc2ccccc12,inactive,inactive,,21.7 µM (active),,,inactive,inactive,,
O=C1NCN(c2ccccc2)C12CCN(CC1COc3ccccc3O1)CC2 (configuration not stated),inactive,inactive,inactive,5.96 µM (active),,,inactive,inactive,,
Cc1cc(Cl)ccc1O[C@H](C)C(=O)O,inactive,inactive,inactive,inactive,,,inactive,inactive,,
CC1(C)CC/C(=C/c2ccc(Cl)cc2)C1(O)Cn1cncn1 (configuration not stated),inactive,inactive,inactive,12.1 µM (active),,,inactive,inactive,,
Oc1ccc(C(=C(Cl)Cl)c2ccc(O)cc2)cc1,inactive,inactive,,61 µM (active),,,inactive,,,
O=CC(Br)(Br)Br,inactive,inactive,54.3 µM (active),,,,inactive,inactive,,
C[C@H]1CC[C@@H]2[C@@H](C)[C@H]3[C@H](C[C@H]4[C@@H]5CC=C6CC(O[C@@H]7O[C@H](CO)[C@H](O)[C@H](O[C@@H]8O[C@H](CO)[C@@H](O)[C@H](O)[C@H]8O)[C@H]7O[C@H]7O[C@@H](C)[C@H](O)[C@@H](O)[C@H]7O)CC[C@]6(C)[C@H]5CC[C@]34C)N2C1 (some centres not stated),inactive,inactive,31.6 µM (active),,-11.8,inactive,26 µM (active),inactive,,inactive
CCCCCCCCCCCCCN1CC(C)OC(C)C1 (configuration not stated),inactive,inactive,,inactive,,,inactive,inactive,,
C[C@@H](Oc1ccc(Cl)cc1Cl)C(=O)O,inactive,inactive,inactive,inactive,,,inactive,inactive,,
Oc1c(Cl)c(Cl)cc(Cl)c1Cl,inactive,inactive,inactive,,,,inactive,inactive,,
NC(=O)CCl,inactive,inactive,inactive,inactive,,,inactive,inactive,,
Oc1ccc2ccc3cccc4ccc1c2c34,inactive,inactive,inactive,27.3 µM (active),,,inactive,inactive,,
CCC(C)c1cc(C(C)(C)C)cc(-n2nc3ccccc3n2)c1O (configuration not stated),inactive,inactive,inactive,inactive,,,inactive,inactive,,
CC(C)(C)c1ccc(CSc2cnn(C(C)(C)C)c(=O)c2Cl)cc1,inactive,inactive,,inactive,,,inactive,inactive,,
